# According to paper PMC4336329 (PLoS ONE, 2015):
# In all, about 310,000 compounds went through this assay and about 14,000 (4.5%) showed an effect of 50% or more. Effects have a minus sign here. The entries come from a sample that favours strong results as a whole.
# Target: human ether-à-go-go-related gene (hERG) potassium channel (human, UniProt Q12809)
# Assay: primary screen, population patch clamp on CHO cells stably expressing hERG; higher = less effect of the substance
# 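Also: peak tail current of the secondary pulse compared with the same well before compound.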
# Sequence of human ether-à-go-go-related gene (hERG) potassium channel (Q12809 whole entry, looked up): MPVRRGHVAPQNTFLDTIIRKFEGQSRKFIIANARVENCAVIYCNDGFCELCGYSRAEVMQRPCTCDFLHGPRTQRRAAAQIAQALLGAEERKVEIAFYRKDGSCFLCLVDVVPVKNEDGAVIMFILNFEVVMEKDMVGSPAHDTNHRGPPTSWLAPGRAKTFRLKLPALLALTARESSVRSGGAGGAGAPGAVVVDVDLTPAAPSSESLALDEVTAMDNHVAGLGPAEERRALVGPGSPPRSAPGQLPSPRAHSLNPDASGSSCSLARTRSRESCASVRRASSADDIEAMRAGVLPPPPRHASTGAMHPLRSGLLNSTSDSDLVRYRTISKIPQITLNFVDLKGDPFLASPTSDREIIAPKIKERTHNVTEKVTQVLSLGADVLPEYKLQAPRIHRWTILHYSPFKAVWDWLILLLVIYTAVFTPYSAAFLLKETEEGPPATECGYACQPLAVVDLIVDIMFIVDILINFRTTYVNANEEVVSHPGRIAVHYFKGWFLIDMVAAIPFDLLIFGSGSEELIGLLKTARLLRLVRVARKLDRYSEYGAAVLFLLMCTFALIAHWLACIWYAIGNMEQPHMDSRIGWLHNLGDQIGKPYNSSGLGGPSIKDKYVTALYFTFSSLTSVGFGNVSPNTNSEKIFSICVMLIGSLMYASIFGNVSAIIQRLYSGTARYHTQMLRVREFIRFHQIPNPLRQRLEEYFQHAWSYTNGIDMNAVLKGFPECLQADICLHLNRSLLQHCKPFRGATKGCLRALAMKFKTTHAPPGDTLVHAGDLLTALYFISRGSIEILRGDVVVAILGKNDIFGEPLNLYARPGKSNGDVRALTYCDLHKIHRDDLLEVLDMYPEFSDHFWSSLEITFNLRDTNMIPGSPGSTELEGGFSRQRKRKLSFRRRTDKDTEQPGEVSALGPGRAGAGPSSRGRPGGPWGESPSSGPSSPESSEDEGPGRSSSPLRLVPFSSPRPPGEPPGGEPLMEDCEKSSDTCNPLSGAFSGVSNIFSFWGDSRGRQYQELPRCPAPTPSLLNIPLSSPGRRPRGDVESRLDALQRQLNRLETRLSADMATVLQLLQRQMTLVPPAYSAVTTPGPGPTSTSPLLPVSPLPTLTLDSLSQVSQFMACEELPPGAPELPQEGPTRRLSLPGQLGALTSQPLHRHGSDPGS
row,Structure (SMILES),"hERG current change (%, negative = inhibition) at 10uM [%]"
1,O=c1[nH]c2cc3c(cc2cc1CN(CCCO)C(=S)NCc1ccco1)OCO3,12
2,CC12CCC(C(=O)Nc3ccccc3)(C/C1=N\O)C2(C)C (stereo not drawn),10.9
3,CC1CCN(CCCNC(=O)c2ccc3c(=O)n(Cc4ccc(Cl)cc4)c(=S)[nH]c3c2)CC1,-68.4
4,COCCN=c1scc(-c2ccc3c(c2)NC(=O)CO3)n1/N=C(\C)c1ccc(O)cc1,-8.23
5,COc1cc(OC)cc(-c2nnc(SCC(=O)N3c4ccccc4Sc4ccccc43)o2)c1,15.3
6,COc1cc(/C=C(\C#N)C(=O)NCC2CCCO2)ccc1OCC(N)=O (stereo not drawn),28.7
7,COc1cc2c(cc1NC(=O)C(C)OC(=O)C1CC(=O)N(Cc3ccco3)C1)oc1ccccc12 (stereo not drawn),-1.77
8,O=C(COC(=O)c1ccc(Sc2ccccc2)c([N+](=O)[O-])c1)NC1CCS(=O)(=O)C1 (stereo not drawn),-83.3
9,COCCCC1CCN(Cc2cn[nH]c2-c2cc(OC)c(OC)c(OC)c2)CC1,-61.8
10,Cc1ccccc1CN1CCC(n2nccc2NC(=O)CCOc2ccccc2)CC1,-44.9
11,CC1(C)CNC(=O)CC(C)(C)N1,4.53
12,Cc1ccc(S(=O)(=O)N2CCN(c3ccccc3)CC2)cc1,13
13,Cc1ccc(S(=O)(=O)N/N=C\c2ccc(Cl)c([N+](=O)[O-])c2)cc1,18.4
14,CCC1CCCCN1CCCNC(=O)CNC(=O)c1nn(-c2ccc(OC)c(Cl)c2)c(=O)c2ccccc12 (stereo not drawn),-39.4
15,CC1=C/C(=N\NC(=S)NCCc2ccccc2)CC(C)(C)C1,-4.83
16,CC(=O)c1ccc(NC(=S)N2CCN(C(=S)Nc3ccc(C(C)=O)cc3)C(C)C2)cc1 (stereo not drawn),20.6
17,CC(C)NC(=O)[C@H](CSCc1ccccc1)N1Cc2ccccc2C1=O,-40
18,CCOCc1c(C(=O)NCc2ccccc2CN2CCCC2)oc2ccccc12,-72
19,COc1ccc(-c2cc(=[NH+]c3cccc(C(=O)O)c3)c3cc(C)ccc3o2)cc1.[O-][Cl+3]([O-])([O-])[O-],-0.536
20,CCC1(CC)NC(=O)N(CC(=O)OC(C)C(=O)Nc2ccc(NC(C)=O)cc2)C1=O (stereo not drawn),3.1
21,COc1ccc(NC(=O)c2sc(NC(=O)COc3ccccc3)nc2C)cc1,1.76
22,COc1ccc2oc(C(=O)OC(C)C(=O)N3CCC(C)CC3)c(C)c2c1 (stereo not drawn),-5.44
23,Cc1nc2ccccc2nc1OCC(=O)Nc1cc(C(F)(F)F)ccc1N1CCOCC1,0.222
24,Cc1nonc1NC(=O)CSc1nc2ccc(Cl)cc2[nH]1,3.09
25,CCCOc1cccc(NC(=O)c2c(-c3ccccc3)noc2C)c1,-8.81
26,O=C1CN=C(c2ccccc2)c2cc(Br)ccc2N1Cc1cc(=O)n2ccccc2n1,-51.7
27,O=C(NNC(=O)c1ccccc1OCc1ccccc1Cl)c1csc(N2CCOCC2)n1,31

row,Structure (SMILES),"hERG current change (%, negative = inhibition) at 10uM [%]"
1,O=C(CCc1ccccc1O)N/N=C/c1ccc(Sc2cccc3cccnc23)o1,21.8
2,Cc1cc(N/N=C2\CC(C)CC(C)(C)C2)nc2ccccc12 (stereo not drawn),-7.04
3,COC(=O)C1=NN(c2ccc(C)cc2)C2(S1)SC(C(C)=O)=C(C)N2c1ccccc1 (stereo not drawn),-10
4,Cc1ccc(S(=O)(=O)N2CCN(C(=O)CCC(=O)N3CCc4ccccc43)CC2)cc1,-62.2
5,Cc1ccc(C)c(-n2c(C)cc(/C=N/NC(=O)c3c(C)nc4cc(C)ccn34)c2C)c1,-0.122
6,CCCN(CCC)CCCNC(=O)c1cc2c(-c3ccc(OC)c(OC)c3)nn(C)c2s1,-6.94
7,CCCCc1nc2ccccc2n1Cc1nnc2n1-c1ccccc1SC2,-63
8,CC(C)CNS(=O)(=O)c1cc(C(=O)OCC(=O)N(C)C2CCS(=O)(=O)C2)c(Cl)cc1Cl (stereo not drawn),-13
9,COc1ccc(CCNC(=O)C(=O)NCC2OCCN2S(=O)(=O)c2ccc(OC)cc2)cc1 (stereo not drawn),-47.3
10,CCc1ccc(S(=O)(=O)Nc2cccc(-c3ccc4nnc(C)n4n3)c2)s1,-11.6
11,COc1ccc(CCN2CC(O)=C(c3nc(C)cs3)C2=N)cc1OC,-21.8
12,CC(NC(=O)c1ccc(C#N)cc1)C1CC2CCC1C2 (stereo not drawn),-58.8
13,CC1(C)CC(NC(=O)COc2cc3oc(=O)c4c(c3cc2Cl)CCC4)CC(C)(C)N1,11.2
14,COc1cccc(CN2CCN(Cc3nc(-c4cccs4)oc3C)CC2CCO)c1 (stereo not drawn),-57
15,CCN(C(=O)CN1CCN(S(=O)(=O)c2ccccc2C(F)(F)F)CC1)c1c(N)n(Cc2ccccc2)c(=O)[nH]c1=O,13.6
16,COC(=O)c1ccc(OCC2c3cc(OC)c(OC)cc3CCN2C(=O)C2CC2)cc1 (stereo not drawn),-56.3
17,C#CCOCCOCCOCCNc1nc(N2CCN(C(=O)CCCCCCCCCCNC(=O)[C@H](CO)n3cc(CCCSC)nn3)CC2)nc(N2CCN(C(=O)CCCCCCCCCCNC(=O)[C@@H]([C@H](C)O)n3cc(C)nn3)CC2)n1,8.18
18,COc1cc(CNn2cnnc2)ccc1OCC(=O)NC(C)(C)C,1.29
19,CCOC(=O)c1c(C)n(CC(O)CN2CCOCC2)c2cc(Br)c(OC)cc12.Cl (stereo not drawn),-24
20,COc1ccccc1C1SCCN1C(=O)c1ccc([N+](=O)[O-])cc1 (stereo not drawn),-38.7
21,CC(=O)c1cccc(CN(C)CC2CCCN(CCc3ccccc3C)C2)c1 (stereo not drawn),-28.8
22,CCOc1ccc(-c2noc(CCC(=O)O)n2)cc1,-1.59
23,Cn1cccc1C(=O)c1cccc([N+](=O)[O-])c1,-52.9
24,O=C(NCC(=O)N1CCN(c2ccccn2)CC1)c1ccc(Br)o1,-15.3
25,COc1cc2nc(N3CCN(C(=O)c4ccco4)CC3)nc(N)c2cc1OC.Cl,-35.9
26,CCN(Cc1ccncc1)C(=O)c1ccc(Br)o1,1.66
27,CC(=O)Nc1ccc(C(=O)OCc2ccc(F)cc2)cc1,-10.9
